This note sets out measurements from PubChem BioAssay (NCATS).

Assay [1] deals with Metallo-beta-lactamase type 2 (Klebsiella pneumoniae) (UniProt C7C422). The assay is described as follows: qHTS to identify inhibitors of the New Delhi Metallo-beta-lactamase (NDM): assay validation screen against the NCATS LOPAC Collection (AID 1794843).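 Also: nitrocefin turnover by NDM-1 measured as 485 nm absorbance at plateau.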 Put shortly: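 NDM-1 at 2 nM final in 50 mM HEPES pH 7.0, 1 uM ZnSO4, 0.01% Tween20, preincubated with LOPAC compounds pinned in DMSO; 50 uM nitrocefin (stock) added. Hydrolysis read as absorbance at 485 nm in the plateau phase.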
Metallo-beta-lactamase type 2 (Klebsiella pneumoniae), sequence (C7C422 whole entry, looked up): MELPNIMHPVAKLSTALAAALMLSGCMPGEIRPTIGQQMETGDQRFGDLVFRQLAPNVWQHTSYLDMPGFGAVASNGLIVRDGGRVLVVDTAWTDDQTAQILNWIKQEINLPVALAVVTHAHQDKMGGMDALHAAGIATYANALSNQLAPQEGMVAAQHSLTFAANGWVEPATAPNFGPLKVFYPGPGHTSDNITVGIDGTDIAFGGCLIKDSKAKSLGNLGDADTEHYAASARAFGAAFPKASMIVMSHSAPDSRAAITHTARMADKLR
On the technique in general: In qHTS, concentration-response curves come from the screen itself.

Assay [2] deals with Glutathione peroxidase 1 (Homo sapiens) (UniProt P07203). The assay is described as follows: Primary qHTS Assay for Inhibitors of Recombinant Selenoprotein Glutathione Peroxidase 1 (GPX1) (AID 1845191). Also: nearly all actives have a fitted effect of over 65% in size. The method in brief:
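GR-coupled readout: NADPH consumption tracked by fluorescence, ex 340/em 450 nm, at t=0 and after 15 min at RT. Final mix 10 nM GPX1, 1 mM GSH, 0.5 mM CHP, 0.5 mM NADPH, 100 nM GR, 0.01% BSA, following 30 min enzyme–compound preincubation.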

The target in assay [3] is Phospholipid hydroperoxide glutathione peroxidase GPX4 (Homo sapiens) (UniProt P36969). The assay is described as follows: Primary qHTS Assay for Inhibitors of Recombinant Selenoprotein Glutathione Peroxidase 4 (GPX4) (AID 1845192). Also: nearly all actives have a fitted effect of over 65% in size. The method in brief: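 Steps: GPX4 plus compound, 30 min RT; add GR/GSH/NADPH master mix; start with cumene hydroperoxide; read 340/450 nm fluorescence at 0 and 15 min. Finals were 200 nM GPX4, 1 mM GSH, 0.5 mM CHP, 0.5 mM NADPH, 100 nM GR.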
Phospholipid hydroperoxide glutathione peroxidase GPX4 (Homo sapiens), sequence (P36969 whole entry, looked up): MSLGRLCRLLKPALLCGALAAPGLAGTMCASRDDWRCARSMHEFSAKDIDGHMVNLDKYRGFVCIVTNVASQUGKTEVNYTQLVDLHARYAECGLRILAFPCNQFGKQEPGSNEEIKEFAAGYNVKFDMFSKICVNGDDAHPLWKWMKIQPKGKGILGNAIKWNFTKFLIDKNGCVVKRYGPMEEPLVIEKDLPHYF

For assay [4], the target named is Luciferin 4-monooxygenase (Photinus pyralis) (UniProt P08659). Description: Primary firefly luciferase (FLuc) qHTS assay for identification of artifact compounds. (AID 1845220). Also: nearly all actives have a fitted effect of over 60% in size. Particulars: outcome: dose series up to 54.1 µM unless noted. The method in brief: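 D-luciferin and ATP (10 uM each, final) in Tris acetate buffer pH 7.6 were incubated with compounds for 15 min at room temperature. The reaction was started with 10 nM Photinus pyralis luciferase and luminescence read after 5 min. Percent inhibition was fitted to a 4-parameter Hill equation.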

In assay [5] the test system is Nanoluciferase (engineered Oplophorus gracilirostris luciferase). Description: Primary Nanoluciferase (NLuc) qHTS assay for identification of artifact compounds. (AID 1845222). Put shortly: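 Diluted conditioned medium from NLuc-expressing S16 cells treated with compounds for 15 min at room temperature, then Nano-Glo substrate added; luminescence read after 5 min. Percent inhibition versus no-enzyme and DMSO controls fitted to 4-parameter Hill equation.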

The nature of assay [6]: Primary redox qHTS assay for identification of artifact compounds. (AID 1845223). Put shortly:
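Redox-cycling detection via DTT (250 uM final) oxidation coupled to Amplex Red (25 uM)/HRP (250 mU/mL) in HBSS. 15 min preincubation plus 30 min after DTT, room temperature. Ex/Em 525/598 nm; 4-parameter Hill fit against DMSO and 10 uM DA3003.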

Assay [7] in a line: Quantitative High-Throughput drug screen in 47 multiple myeloma cell lines against the NCATS MIPE library collection: FR4_PLB cell viability assay (AID 1918924; also: nearly all actives have a fitted effect of over 35% in size; also: potency is read from the fitted curve at half-maximal effect). Put shortly: (§1)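 We plated 500 myeloma cells per well, pinned in MIPE 4.0 compounds, and incubated for 48 hours at 37C. ATP was then quantified with CellTiter-Glo, with DMSO and media-only wells defining 100% and 0%.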

A short description of assay [8]: Quantitative High-Throughput drug screen in 47 multiple myeloma cell lines against the NCATS MIPE library collection: Delta47_JCRB cell viability assay (AID 1918925; also: nearly all actives have a fitted effect of over 45% in size; also: potency is read from the fitted curve at half-maximal effect). Put shortly: (§2)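 Inhibition of cell viability is measured here. Each line was plated at 500 cells per well, treated with MIPE 4.0 drugs, kept 48 hours at 37C, then assayed for ATP content by CellTiter-Glo luminescence.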

Assay [9] in a line: Quantitative High-Throughput drug screen in 47 multiple myeloma cell lines against the NCATS MIPE library collection: EJM_DSMZ cell viability assay (AID 1918926; also: nearly all actives have a fitted effect of over 30% in size; also: potency is read from the fitted curve at half-maximal effect). The method in brief: as §2
The nature of assay [10]: Quantitative High-Throughput drug screen in 47 multiple myeloma cell lines against the NCATS MIPE library collection: AMO1_DSMZ cell viability assay (AID 1918927; also: nearly all actives have a fitted effect of over 30% in size; also: potency is read from the fitted curve at half-maximal effect). Put shortly: as §2
The nature of assay [11]: Quantitative High-Throughput drug screen in 47 multiple myeloma cell lines against the NCATS MIPE library collection: ARP1_JJKsccF8 cell viability assay (AID 1918928; also: nearly all actives have a fitted effect of over 40% in size; also: potency is read from the fitted curve at half-maximal effect). The method in brief:
(§3)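 Cell viability inhibition in this qHTS is measured via ATP content (CellTiter-Glo) after 48 h drug exposure at 37 °C. Wells hold 500 cells; DMSO-treated wells define 100% and medium-only wells 0%.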

A short description of assay [12]: Quantitative High-Throughput drug screen in 47 multiple myeloma cell lines against the NCATS MIPE library collection: ARD_JJKsccE7 cell viability assay (AID 1918929; also: potency is read from the fitted curve at half-maximal effect). Put shortly: as §2
A short description of assay [13]: Quantitative High-Throughput drug screen in 47 multiple myeloma cell lines against the NCATS MIPE library collection: Karpas620_DSMZ cell viability assay (AID 1918959). Also: nearly all actives have a fitted effect of over 30% in size. Also: potency is read from the fitted curve at half-maximal effect. Put shortly:
as §1

The nature of assay [14]: Quantitative High-Throughput drug screen in 47 multiple myeloma cell lines against the NCATS MIPE library collection: KMM1_JCRB cell viability assay (AID 1918960). Also: nearly all actives have a fitted effect of over 30% in size. Also: potency is read from the fitted curve at half-maximal effect. The method in brief:
as §3

Assay [15] can be described thus: Quantitative High-Throughput drug screen in 47 multiple myeloma cell lines against the NCATS MIPE library collection: KHM11_PLB cell viability assay (AID 1918962). Also: nearly all actives have a fitted effect of over 35% in size. Also: potency is read from the fitted curve at half-maximal effect. Put shortly: as §1
Assay [16] is described as follows: Quantitative High-Throughput drug screen in 47 multiple myeloma cell lines against the NCATS MIPE library collection: JIM3_ECACC cell viability assay (AID 1918963; also: nearly all actives have a fitted effect of over 35% in size; also: potency is read from the fitted curve at half-maximal effect). The method in brief: as §1
Assay [17] is described as follows: Quantitative High-Throughput drug screen in 47 multiple myeloma cell lines against the NCATS MIPE library collection: INA6_PLB cell viability assay (AID 1918965; also: nearly all actives have a fitted effect of over 55% in size; also: potency is read from the fitted curve at half-maximal effect). Put shortly:
(§4)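 Viability readout: CellTiter-Glo luminescence following 5 min room-temperature incubation with reagent. Prior exposure: 48 h, 37C, humidified 5% CO2, 500 cells per well.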

The nature of assay [18]: Primary fluorescence-based thiol-reactive (MSTI) qHTS assay for identification of artifact compounds. (AID 1845221).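 Also: thiol-reactive compounds lower the probe fluorescence signal; nearly all actives have a fitted effect of over 65% in size.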 Put shortly: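 qHTS titration of compound; 4 uM MSTI, PBS pH 7.4, 2% DMSO; 1 h RT, dark; fluorescence 525/598 nm; normalized to Acetyl-MSTI and MSTI; 4-parameter Hill fit.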
Assay [19] in a line: Quantitative High-Throughput drug screen in 47 multiple myeloma cell lines against the NCATS MIPE library collection: Karpas417_ECACC cell viability assay (AID 1918961). Also: potency is read from the fitted curve at half-maximal effect. Particulars: Karpas417 myeloma viability, CellTiter-Glo ATP luminescence, 48 h; viability (% of DMSO): at 45.8 µM (top of the series). Put shortly:
as §4
(In general: ATP-based viability assays read luminescence as a measure of living cells.)

A short description of assay [20]: Quantitative High-Throughput drug screen in 47 multiple myeloma cell lines against the NCATS MIPE library collection: JIM1_ECACC cell viability assay (AID 1918964; also: potency is read from the fitted curve at half-maximal effect). Put shortly:
as §2

Inconclusive results are not listed. Calls of active or inactive are those of the source. Calls follow the shape of the dose curve; as a rule, active = well fitted curve in the direction sought with a large enough effect; inconclusive = small, poorly fitted or top-dose-only effect, or another doubt; inactive = no such curve, though single readings can be large; an effect the other way counts as inactive or inconclusive.

Glutathione peroxidase 1 (Homo sapiens), sequence (P07203 whole entry, looked up): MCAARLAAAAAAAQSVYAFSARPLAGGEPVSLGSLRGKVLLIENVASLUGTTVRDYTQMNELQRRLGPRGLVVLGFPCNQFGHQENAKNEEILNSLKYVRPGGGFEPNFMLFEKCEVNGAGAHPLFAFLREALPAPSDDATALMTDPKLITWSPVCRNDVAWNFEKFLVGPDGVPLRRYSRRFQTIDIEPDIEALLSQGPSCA

Consider `CC(=O)NCCc1c[nH]c2ccccc12`, for which the result in [1], in [5] and in [6] was inactive. For the same compound, the Potency result in [2] and in assay [3] was “inactive” throughout. Besides, the outcome in assay [4] is “inactive [at 86.2 µM]”.
On to `CC[C@@H](C(N)=O)N1CCCC1=O`, for which, in assay [1], the call was inactive. The Potency result in assay [2], in [3], in [7], in [8], in assay [9] and in assay [10] was “inactive” in each case. Moreover, the Potency result in [11], in [12], in [13], in [14], in assay [15] and in assay [16] was “inactive” each time. In addition, in [17], the Potency result is “inactive”.
On to `CCC(=O)O[C@@H]1C=C2CCC3C(CCC4(C)C3CC[C@@H]4OC(=O)CC)C2CC1` (some centres undefined), for which the Potency entry in assay [2] and in assay [3] was “inactive” throughout.
For the compound `O=C(O)C(Cl)Cl`, the Potency result in [2] was “inactive”.
For the compound `c1ccc2sc(C3(N4CCCCC4)CCCCC3)cc2c1`, the call in [1] was inactive. Besides, the Potency result in assay [2] and in assay [3] was “inactive” each time.
With `C[C@]12CC[C@@H]3[C@@H](CCC4=CC(=O)CC[C@@H]43)[C@@H]1CC[C@@H]2OC(=O)CCc1ccccc1`, the Potency result in assay [2], in [3], in assay [7], in assay [10], in assay [13] and in assay [14] was “inactive” each time. For the same compound, in assay [16], the Potency result was “inactive”.
Consider `CC(C)(O)C(=O)Nc1ccc([N+](=O)[O-])c(C(F)(F)F)c1`, for which the Potency entry in assay [2], in assay [3], in assay [7] and in assay [11] was “inactive” throughout. For the same compound, the Potency is 7.43 µM (active) in assay [8]; 11.8 µM (active) in assay [10]; 18.7 µM (active) in [13]; 20.9 µM (active) in assay [15]; 7.43 µM (active) in assay [17].
On to `CCN1CCN(C(=O)Cc2ccc(Nc3ncc(F)c(Nc4ccc(C(=O)Nc5ccccc5Cl)cc4)n3)cc2)CC1`, for which the Potency result in [2] and in assay [18] was “inactive” in each case. Moreover, the compound was classed as inactive in assay [4], in [5] and in assay [6]. For the same compound, the Potency in assay [7] was 3.72 µM (active); in assay [8], 1.32 µM (active); in assay [9], 8.33 µM (active); in [10], 1.05 µM (active); in assay [11], 3.72 µM (active); in assay [12], 0.743 µM (active). In addition, the Potency in [13] is 1.87 µM (active); in assay [14] it was 2.64 µM (active); in assay [19] it was 2.96 µM (active); in assay [15], 2.35 µM (active); in [16], 3.72 µM (active); in assay [20], 2.09 µM (active). The Potency in [17] was 0.935 µM (active).
Take `CC(=O)N(C)c1cccc(-c2ccnc3c(C(=O)c4cccs4)cnn23)c1`: the Potency entry in assay [2], in assay [18], in assay [7], in [9] and in assay [16] was “inactive” in each case. Also, the compound was classed as inactive in [4], in assay [5] and in assay [6]. Also, the results for the Potency in assay [12], in [19] and in assay [17] were 20.9 µM (active), 23.5 µM (active) and 14.8 µM (active), respectively.
In the case of `Cc1c(C(=O)Nc2cccc(C(F)(F)F)c2)cc(-c2ccccc2)n1CCCN1CCOCC1`, the Potency result in [2], in assay [3] and in assay [18] was “inactive” in each case. The compound was called inactive in [4], in assay [5] and in assay [6]. The Potency was 23.5 µM (active) in [7]; 16.6 µM (active) in assay [8]; 18.7 µM (active) in assay [9]; 8.33 µM (active) in assay [10]; 20.9 µM (active) in assay [11]; 5.9 µM (active) in assay [12]. The Potency in assay [13] is 16.6 µM (active); in [14] it was 14.8 µM (active); in [19], 7.43 µM (active); in assay [16] it was 20.9 µM (active); in assay [20] it was 6.62 µM (active); in [17], 16.6 µM (active).
